# Test results reported in PubChem BioAssay AID1117361 (Southern Research Institute, 2015).
# About 900 (25%) of roughly 3,600 compounds were called active. How the calls were made is not given here. Not all results are given here. Potency and affinity values are given separately.
# Target: Protein Tat (Human immunodeficiency virus type 1 group M subtype B (isolate HXB2)) (UniProt P04608)
# Experiment: inhibitors of Tat binding to TAR RNA, dose response, counter-screen for Vif-APOBEC3G degradation inhibitor project, biochemical, fluorescence polarization, FAM-labeled TAR RNA (AID 1117361)
# Conditions: outcome: dose series up to 100 µM unless noted; series mostly up to 100 µM; inhibition: at the top concentration
SMILES,outcome,inhibition
O=C(NCc1ccccc1)/C(=C/c1ccc(OC(F)F)cc1)c1ccccc1,inactive,
O=C(CCS(=O)(=O)c1ccc(Br)cc1)N1CCN(c2ccc(F)cc2)CC1,,4.12% (inactive)
Cc1ccc(C(C)C)c(OCCCN2CC(C)OC(C)C2)c1 (stereo not given),,0.68% (inactive)
COC(=O)c1ccccc1NC(=O)C(C)Oc1ccccc1 (stereo not given),inactive,
COC(=O)c1ccccc1NC(=O)CSCC(=O)Nc1ccccc1,,9.46% (inactive)
Cc1nnc(-c2cnn(C)c2N)n1Cc1ccc(Cl)cc1,,2.7% (inactive)
COc1cc(C(=O)OCCN2CCCCC2)ccc1O,inactive,
COc1cc(/C=C2\CC/C(=C\c3cc(OC)c(O)c(OC)c3)C2=O)cc(OC)c1O,inactive,
CC12C(=O)N(c3ccccc3C(=O)O)C(=O)C1C1C=CC2C1 (stereo not given),inactive,
Cc1cc(C(=O)N2CCN(CCc3ccccc3)CC2)no1,inactive,
Cc1nc2ccccc2c2oc(C(=O)N3CCN(C(=O)c4ccco4)CC3)cc12,inactive,
CC(=O)c1c(C)[nH]c(C(=O)Nc2ccc(C)c(C)c2)c1C,,6.14% (inactive)
CN(C)c1ccc(/C=C/C#N)cc1,inactive,
CCC(C(=O)Nc1cc(C(=O)O)ccc1C)c1ccccc1 (stereo not given),inactive,
Cc1ccc(S(=O)(=O)N2CCCCC2)cc1C(=O)Nc1ccc2cn[nH]c2c1,,1.35% (inactive)
CCC(C)NC(=O)Cc1cn(C)c2ccccc12 (stereo not given),inactive,
CCc1nnc(NC(=O)CC(CN(C)S(=O)(=O)c2ccccc2)c2ccccc2)s1 (stereo not given),,3.38% (inactive)
C#CCSc1nnc(-c2sc3ccccc3c2Cl)o1,inactive,
O=C(O)CCCN1C(=O)/C(=C\C(Cl)=C\c2ccccc2)SC1=S,inactive,
O=C(CCn1c(=S)oc2ccccc21)Nc1ccc2c(c1)OCCO2,inactive,
Cc1ccc(NC(=O)CCC(=O)NNC(=O)COc2cccc3ccccc23)c(C)c1,,6.08% (inactive)
O=C(CCCCCN1C(=O)c2ccccc2C1=O)Nc1nccs1,,1.67% (inactive)

SMILES,outcome,inhibition
CCCCOC(=O)CCCN1C(=O)/C(=C2\SC(=S)N(CCCC(=O)OCCCC)C2=O)SC1=S,inactive,
CCc1ccccc1NNC(=O)CCc1ccccc1,inactive,
CN(CC(=O)Nc1ccccc1Cl)C(=O)Cn1cc(C(F)(F)F)cc(Cl)c1=O,,0.33% (inactive)
Cc1ccc(C)c(NC(=O)CSc2ncnc3nc[nH]c23)c1,,4.09% (inactive)
CC(C)(C)c1ccc(-c2nnc(SCCC#N)n2C2CCCC2)cc1,inactive,
Cc1nc(C)c2c(c1C(F)(F)F)-c1ccccc1C2(F)F,inactive,
O=c1[nH][nH]c(=O)c2nc(Nc3ccccc3)ncc12,inactive,
CCc1nc(NCC2CCCN2CC)c2nnn(Cc3ccccc3F)c2n1 (stereo not given),,16.2% (inactive)
CCN1CCN(C(=O)C2COc3ccccc3O2)CC1 (stereo not given),inactive,
Cc1ccc(N=Nc2ccc(N)cc2C)c(S(N)(=O)=O)c1,,24.7% (inactive)
Cc1c(C(=O)O)oc2ccc(S(=O)(=O)N3CCC(C)CC3)cc12,,2.7% (inactive)
CCOC(=O)CNc1nc2ccccc2n2c(C)nnc12,,5.77% (inactive)
CC(C)c1nc2ccccc2n1CCC(=O)O,,2.03% (inactive)
O=C1CN(C(=O)COC(=O)CCSc2ccccc2Cl)c2ccccc2N1,inactive,
Cc1ccc(-c2nnc(SCC(=O)N3CC(C)CC(C)C3)o2)cc1C (stereo not given),,4.77% (inactive)
Cc1ccc(-n2nnc3c(=O)n(CC(=O)c4ccccc4)cnc32)cc1,,1.35% (inactive)
Cn1c(=O)c2c(nc(NCCc3ccccc3)n2Cc2ccccc2)n(C)c1=O,,2.73% (inactive)
CC(=O)c1ccc(N2CCN(C(=O)C3CCC3)CC2)cc1,,5.41% (inactive)
CC1(C)CC(=O)C2=C(C1)NCN(Cc1ccc3c(c1)OCO3)C2,,2.73% (inactive)
COC(=O)c1cccc(NC(=O)c2ccc3c(c2)C(=O)N(CC2CCCO2)C3=O)c1 (stereo not given),,4.73% (inactive)
O=c1[nH]c2ccc(NS(=O)(=O)c3ccc(F)c(Cl)c3)cc2[nH]1,inactive,
O=C(O)c1cccc2c1Oc1ccccc1S2(=O)=O,,1.67% (inactive)

SMILES,outcome,inhibition
CCN1CNC(=S)N(CCc2ccccc2)C1,inactive,
CCOc1ccc2nc(Cl)c(C3CC(c4ccccc4)=NN3C(=O)c3cccs3)cc2c1 (stereo not given),inactive,
O=C(NCCC1CCCCN1S(=O)(=O)c1ccc(F)cc1)C(=O)NCc1ccccn1 (stereo not given),,1% (inactive)
CC(C(=O)N1CCCCC1)n1ncn2cccc2c1=O (stereo not given),,14.3% (inactive)
CCOc1ccc(N(CC(=O)N2CCC(Cc3ccccc3)CC2)S(C)(=O)=O)cc1,inactive,
OCCN1CCN(CC(O)COc2ccc3ccccc3c2)CC1 (stereo not given),,6.76% (inactive)
C#CC[N+]1(CC#Cc2ccccc2)CCCC1,inactive,
CC1(C(=O)O)Cc2ccccc2C(=O)O1 (stereo not given),,8.19% (inactive)
CC12CCC(C(=O)Nc3cc(F)ccc3F)(CC1=O)C2(C)C (stereo not given),inactive,
O=C(c1ccc(S(=O)(=O)N2CCOCC2)cc1)N1CCN(c2cccc(Cl)c2)CC1,,2.73% (inactive)
CN(C)CCCN(CCCN(C)C)C(=S)Nc1ccc(S(=O)(=O)N2CCOCC2)cc1,,1.65% (inactive)
CC1(C)CC(=O)C(N=Nc2ccc(Br)cc2)=C(O)C1,,9.9% (inactive)
COCc1nnc(NC(=O)c2ccc(S(=O)(=O)N(C)C3CCCCC3)cc2)o1,,4.09% (inactive)
O=C(c1ccccc1S(=O)(=O)NCc1ccccc1)N1CCCC1,,3.38% (inactive)
C=CCn1c(Sc2nc(C)cs2)nc2c1c(=O)[nH]c(=O)n2C,,3.38% (inactive)
O=C(NCc1cccnc1)C1c2ccccc2C(=O)N1C1CCCC1 (stereo not given),,7.43% (inactive)
NNc1ccc([N+](=O)[O-])c2[nH][nH]c(=O)c12,inactive,
CCCNC(=O)c1ccccc1NC(=O)c1ccc(CSc2ccccc2)cc1,inactive,
COc1ccc(-c2cc(C)nc(SCC(=O)c3cccc([N+](=O)[O-])c3)n2)cc1,,5.01% (inactive)
C=C1C(=O)C2=CC1CCC(=O)C1(C)CCC(OC(C)=O)C(C)(C)C1CC2O (stereo not given),inactive,
CCn1c(SCC(=O)n2nc(C)cc2C)nnc1-c1ccc2c(c1)OCO2,,0.68% (inactive)
O=C(/C=C/c1cccs1)N1CCN(c2ccc(O)cc2)CC1,inactive,

SMILES,outcome,inhibition
O=C(Nc1ccc(Br)cn1)C1CCN(S(=O)(=O)c2cccs2)CC1,inactive,
Cc1ccc(Nc2nc3nonc3nc2N(C)C)cc1,,4.77% (inactive)
CCc1nc2ccc(Cc3ccc4nc(CC)[nH]c4c3)cc2[nH]1,,2.34% (inactive)
Cc1ccc(S(=O)(=O)N(CC(=O)N/N=C/c2cccc3c2OCCO3)c2ccccc2F)cc1,inactive,
Cc1ccc(-n2c(Cc3cccn3C)nnc2SCC(=O)Nc2nnc(C)s2)cc1,,9.55% (inactive)
COCC(=O)Nc1nnc(COc2ccccc2)s1,,0.68% (inactive)
Cn1cnnc1SCC(=O)Nc1ccccc1C(=O)NC1CC1,inactive,
N#Cc1ccccc1NC(=O)COC(=O)c1ccc(S(=O)(=O)N2CCCC2)cc1,,8.78% (inactive)
O=C(NC(=O)N1CCN(c2ccc([N+](=O)[O-])cn2)CC1)c1c(Cl)cccc1Cl,,19.8% (inactive)
CC1CC(C)CN(S(=O)(=O)c2ccc(NC(=O)c3ccc(=O)[nH]c3)cc2)C1 (stereo not given),inactive,
COc1ccc(-n2ncc3c(NCc4ccccn4)ncnc32)cc1,,2.03% (inactive)
CC(=O)Nc1ccc(S(=O)(=O)N2CCN(Cc3ccccn3)CC2)cc1,,7.43% (inactive)
COc1ccc(S(=O)(=O)N(CCc2ccccc2)CC(=O)NC(C)C)cc1,,10.8% (inactive)
O=C(Cn1c(=O)oc2ccccc21)N1CCN(S(=O)(=O)c2ccccc2)CC1,,16.5% (inactive)
CC(C)(C)OC(=O)N1CCN(c2ccc([N+](=O)[O-])cc2)CC1,inactive,
CCOC(=O)N1CCN(c2c(NCc3ccccc3Cl)c(=O)c2=O)CC1,inactive,
CC(C)(C)C(=O)O/N=C(\N)c1c(Cl)cccc1Cl,inactive,
C=CCc1ccc(OCCOCCNCCCC)c(OC)c1,,1% (inactive)
Cn1c(=O)c2c(nc(CN3CCOCC3)n2CCN2CCOCC2)n(C)c1=O,,6.08% (inactive)
COc1ccc(CCNC(=O)CSc2nc(-c3ccco3)cc(C(F)(F)F)n2)cc1,,10.2% (inactive)
O=C(CSc1nc(-c2ccccc2)cc(C(F)(F)F)n1)c1cccc([N+](=O)[O-])c1,,7.5% (inactive)
Cc1c(F)cccc1NC(=O)CCCCCC1NC(=O)NC1C (stereo not given),inactive,

SMILES,outcome,inhibition
Cc1ccc(S(=O)(=O)C(F)(F)F)cc1NC(=O)c1cccnc1,inactive,
COc1cc([N+](=O)[O-])ccc1NC(=O)Oc1ccc(NC(C)=O)cc1,inactive,
O=c1cc(-c2ccc(O)c(O)c2)oc2cc(O)c(C3OC(CO)C(O)C(O)C3O)c(O)c12 (stereo not given),,14% (inactive)
CC1C(=O)N2CCCc3cc(NC(=O)C(=O)NCc4cccnc4)cc1c32 (stereo not given),inactive,
COc1cc(C2Nc3ccccc3C(=O)N2c2ccccc2)ccc1O (stereo not given),,4.77% (inactive)
Clc1ccc(-c2nc3cnccn3c2Nc2ccc3c(c2)OCO3)cc1,inactive,
COc1cccc(-c2cc(C(=O)Nc3c(C)n(C)n(-c4ccccc4)c3=O)no2)c1,inactive,
CC[n+]1ccc(C)c2cc(S(=O)C(F)(F)F)ccc21 (stereo not given),,9.46% (inactive)
COc1ccc(CNC(=O)c2ccc(NC(=O)C3CCCO3)cc2)cc1 (stereo not given),,3.38% (inactive)
COc1ccc(C(=O)Nc2nncs2)cc1S(=O)(=O)N1CC(c2ccccc2)CC1=O (stereo not given),,2.03% (inactive)
COC(=O)C(C(=O)Nc1ccc(OC)cc1)C1CCCCCC1 (stereo not given),,12.3% (inactive)
COCCn1nnnc1C(c1cccs1)N1CCN(c2cc(C)ccc2C)CC1 (stereo not given),,3.38% (inactive)
Cc1ccc(C(=O)OC2CCS(=O)(=O)c3sccc32)cc1 (stereo not given),,8.87% (inactive)
COC(=O)c1ccc(NC(=O)CN2CCCC2)cc1,,2.7% (inactive)
COC(=O)Cc1ccc(NC(=S)NNC(=O)C2CC2)cc1,inactive,
CCc1nnc(NC(=O)CSc2nnc(Cc3ccccc3)o2)s1,,1.36% (inactive)
COC(=O)c1c(NC(=O)CSc2nnc(CNc3ccc(Cl)cc3)o2)sc(C)c1C,inactive,
CCOC(=O)C1=C(Cn2cnc3ccccc32)NC(=O)NC1c1ccc(OC)cc1 (stereo not given),inactive,
Cc1ccc(C(=O)Oc2ccc(C(=O)COC(=O)c3cnccn3)cc2)cc1,inactive,
Cc1ccccc1N1CCN(Cc2c[nH]c3ccccc23)CC1,inactive [at 50 µM],
CSc1ccc(/C=N/n2c(C3CCCCC3)n[nH]c2=S)cc1,inactive,
Cc1nc(C)c(C(=O)Nc2nc3c(C)cccc3s2)o1,,5.01% (inactive)
